Here are results for four compounds from PubChem BioAssay.

The source made the active and inactive calls.

Experiment [1] has as its system Wnt5a (protein binding on small-molecule microarray). Briefly: small molecules binding Wnt5a protein – biophysical, small-molecule microarray, 635/667 nm fluorescence, primary screen (AID 1142).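 Also: fluorescence read at 667 nm with signal to noise per printed feature.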 Conditions: 635 nm fluorescence, higher = more signal.
Experiment [2] is described as follows: ATP-based viability of Huh7 replicon cells – cell-based, CellTiter-Glo luminescence, basal, 48 h, cytotoxicity control for HCV replication inhibitor project, primary screen (AID 1143).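 Also: Huh7 hepatoma cells carrying a hepatitis C replication reporter with no stimulus; test concentration not given here.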 The settings on record: higher = more signal, called active from +8 up or from −8 down. In general terms: Replicon systems follow genome replication, usually without infectious particles.

A short description of experiment [3]: basal CRE-LacZ reporter activity in PC12 – cell-based, unstimulated, primary screen (AID 1145). The settings on record: no forskolin, luminescence, 4.5 h, higher = more signal, called active from +8 up or from −8 down.
A short description of experiment [4]: forskolin-driven CRE-LacZ activity in PC12 – cell-based, CRE-LacZ reporter, forskolin-stimulated, primary screen (AID 1146).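 Also: PC12 cells with 6xCRE LacZ reporter stimulated by forskolin 10 µM; beta-galactosidase reporter signal reflecting CREB driven transcription.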 Conditions: luminescence, 4.5 h, higher = more signal, called active from +8 up or from −8 down.
Experiment [5] concerns the target Streptavidin (Streptomyces avidinii) (UniProt P22629). Nature of the experiment: compounds binding control protein streptavidin – biophysical, small-molecule microarray, 635/667 nm fluorescence, artefact control for SMM compound annotation, primary screen (AID 1147).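 Also: signal reflects streptavidin binding to arrayed compounds as a control protein.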 The settings on record: higher = more signal.
Experiment [6] is described as follows: probe aInhba binding on compound microarray – biochemical, small-molecule microarray, 635/667 nm fluorescence, primary screen (AID 1148).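 Also: score merges 667nm spot fluorescence with signal-to-noise for antibody binding to printed compounds.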 The settings on record: higher = more signal.
Experiment [7] addresses Torsin-1A (Homo sapiens) (UniProt O14656). Briefly: TOR1A wild-type binding on microarray – cell lysate, small-molecule microarray, lysate, 635/667 nm, primary screen (AID 1149). Conditions: COS7 hTOR1A-WT lysate, 635 nm fluorescence, higher = more signal.
Experiment [8] has the same target. Briefly: torsin A mutant lysate binding on microarrays – cell lysate, small-molecule microarray, COS7 lysate, 635/667 nm fluorescence, primary screen (AID 1150).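 Also: score pools 667 nm emission and signal to noise measuring lysate protein binding.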 Conditions: COS7 hTOR1A mutant lysate, 635 nm fluorescence, higher = more signal.
The test system of experiment [9] is Sonic hedgehog protein (Shh). Nature of the experiment: Sonic hedgehog microarray binding compounds – biochemical, small-molecule microarray, 635/667 nm fluorescence, primary screen (AID 1151).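 Also: Shh protein binding to compounds spotted on small-molecule microarray slides; score combines spot fluorescence intensity with signal-to-noise across triplicate slides.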 Conditions: 635 nm fluorescence, higher = more signal.
Experiment [10] can be described thus: optical density shifts of acrAB sulA E. coli – strain DRC41, OD650, 48 h, E. coli filamentation inducer project, primary screen (AID 1152).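 Also: E. coli MC1000 strain DRC41 lacking acrAB efflux pump and sulA.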 Conditions: higher = more signal, called active from +8 up or from −8 down.
A short description of experiment [11]: probe aLefty1 binding on compound microarray – biochemical, small-molecule microarray, 635/667 nm fluorescence, primary screen (AID 1153).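 Also: score merges spot fluorescence with signal-to-noise ratio from the scanned slide images.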 The settings on record: higher = more signal.
The nature of experiment [12]: plasmodial surface anion channel blockers, osmotic lysis – cell-based, P. falciparum Indochina, OD700, 1 h, primary screen (AID 1154). The settings on record: P. falciparum Indochina infected RBC osmotic lysis, higher = more signal, called active from +8 up or from −8 down.
A short description of experiment [13]: plasmodial surface anion channel blockers, osmotic lysis – cell-based, P. falciparum Indochina, OD700, 2 h, primary screen (AID 1155).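 Also: lysis reports solute entry through the parasite surface anion channel PSAC.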 Conditions: P. falciparum Indochina infected erythrocytes, higher = more signal, called active from +8 up or from −8 down.
Experiment [14] is described as follows: changes in parasitized red cell lysis, either direction – P. falciparum Indochina, OD700, 3 h, PSAC antagonist project, primary screen (AID 1156). The settings on record: P. falciparum-infected erythrocytes, osmotic lysis, higher = more signal, called active from +8 up or from −8 down.
The nature of experiment [15]: plasmodial surface anion channel blockers, osmotic lysis – cell-based, P. falciparum Indochina, OD700, 18 h, primary screen (AID 1157). Conditions: P. falciparum Indochina infected erythrocytes, osmotic lysis OD700, 18 h; higher = more signal, called active from +8 up or from −8 down.
A short description of experiment [16]: S6 kinase pathway phospho-S6 level changes – cell-based, A549, cytoblot, luminescence, serum-stimulated, primary screen (AID 1158).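 Also: serum-stimulated A549 lung adenocarcinoma cells; signal is phosphorylated S6 detected by cytoblot immunostaining with HRP secondary.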 The settings on record: 5 h, higher = more signal.
Experiment [17] concerns the target NADPH oxidase 2 (Homo sapiens) (UniProt P04839). Nature of the experiment: compounds shifting NOX2 Amplex Red fluorescence – cell-based, HEK293-NOX2, PMA-stimulated, NOX inhibitor project, primary screen (AID 1159). Also: test concentration not given here. Conditions: 45 min, higher = more signal, called active from +8 up or from −8 down.
Experiment [18] has as its target NADPH oxidase 4 (Homo sapiens) (UniProt Q9NPH5). Briefly: compounds shifting NOX4 Amplex Red fluorescence – cell-based, HEK293-NOX4, tetracycline-induced, NOX inhibitor project, primary screen (AID 1160). The settings on record: HEK293-NOX4, Amplex Red H2O2 fluorescence, 45 min; higher = more signal, called active from +8 up or from −8 down.
Experiment [19] concerns the target NADPH oxidase 5 (Homo sapiens) (UniProt Q96PH1). Nature of the experiment: compounds shifting NOX5 Amplex Red fluorescence – cell-based, HEK293-NOX5, NOX inhibitor project, primary screen (AID 1161). Conditions: HEK293-NOX5, ionomycin, 45 min, higher = more signal.
The nature of experiment [20]: compound effects on lung adenocarcinoma cell viability – A549, calcein-AM fluorescence, 48 h, basal, profiling panel (AID 1162). Also: test concentration not given here. Conditions: higher = more signal.

Streptavidin (Streptomyces avidinii), sequence (P22629 whole entry, looked up): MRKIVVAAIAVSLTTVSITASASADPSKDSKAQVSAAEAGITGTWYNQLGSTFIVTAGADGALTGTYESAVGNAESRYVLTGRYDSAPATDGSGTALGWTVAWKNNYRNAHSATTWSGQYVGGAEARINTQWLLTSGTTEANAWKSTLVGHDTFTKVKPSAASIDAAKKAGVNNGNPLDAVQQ
NADPH oxidase 5 (Homo sapiens), sequence (Q96PH1 whole entry, looked up): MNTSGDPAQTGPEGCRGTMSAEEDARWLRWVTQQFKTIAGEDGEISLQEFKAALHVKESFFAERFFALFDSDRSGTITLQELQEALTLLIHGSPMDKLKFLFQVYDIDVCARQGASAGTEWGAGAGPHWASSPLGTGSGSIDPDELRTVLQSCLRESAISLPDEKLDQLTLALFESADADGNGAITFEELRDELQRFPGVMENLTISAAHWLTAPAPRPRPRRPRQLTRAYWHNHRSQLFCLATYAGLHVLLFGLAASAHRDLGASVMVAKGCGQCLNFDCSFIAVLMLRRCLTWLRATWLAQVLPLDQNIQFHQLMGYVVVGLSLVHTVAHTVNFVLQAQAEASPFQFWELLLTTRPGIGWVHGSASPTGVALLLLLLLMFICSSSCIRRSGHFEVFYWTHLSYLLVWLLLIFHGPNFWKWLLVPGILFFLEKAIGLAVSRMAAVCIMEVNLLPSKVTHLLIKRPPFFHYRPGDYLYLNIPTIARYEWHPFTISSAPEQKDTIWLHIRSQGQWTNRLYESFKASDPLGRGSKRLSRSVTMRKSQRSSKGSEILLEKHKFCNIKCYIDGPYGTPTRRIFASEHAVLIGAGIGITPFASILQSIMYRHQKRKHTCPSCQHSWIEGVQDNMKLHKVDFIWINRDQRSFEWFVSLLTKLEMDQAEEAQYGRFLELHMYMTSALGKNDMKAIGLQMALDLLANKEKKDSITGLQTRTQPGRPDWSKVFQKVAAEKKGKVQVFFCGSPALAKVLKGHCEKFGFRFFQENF
NADPH oxidase 4 (Homo sapiens), sequence (Q9NPH5 whole entry, looked up): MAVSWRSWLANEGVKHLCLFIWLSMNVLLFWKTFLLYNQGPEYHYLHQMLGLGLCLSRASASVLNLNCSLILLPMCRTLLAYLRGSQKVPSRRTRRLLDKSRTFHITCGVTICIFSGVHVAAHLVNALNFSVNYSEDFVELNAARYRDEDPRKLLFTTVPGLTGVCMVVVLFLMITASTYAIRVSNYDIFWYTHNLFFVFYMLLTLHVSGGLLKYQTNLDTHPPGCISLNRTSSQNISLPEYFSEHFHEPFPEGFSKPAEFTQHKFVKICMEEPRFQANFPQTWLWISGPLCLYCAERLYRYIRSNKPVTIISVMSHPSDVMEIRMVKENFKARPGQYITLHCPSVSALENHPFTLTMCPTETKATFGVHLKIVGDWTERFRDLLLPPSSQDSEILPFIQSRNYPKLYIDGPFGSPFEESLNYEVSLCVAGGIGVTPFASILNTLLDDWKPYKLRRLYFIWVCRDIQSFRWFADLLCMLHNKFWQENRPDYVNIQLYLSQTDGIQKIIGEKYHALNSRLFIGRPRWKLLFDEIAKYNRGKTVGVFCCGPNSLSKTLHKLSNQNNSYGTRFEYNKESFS
Torsin-1A (Homo sapiens), sequence (O14656 whole entry, looked up): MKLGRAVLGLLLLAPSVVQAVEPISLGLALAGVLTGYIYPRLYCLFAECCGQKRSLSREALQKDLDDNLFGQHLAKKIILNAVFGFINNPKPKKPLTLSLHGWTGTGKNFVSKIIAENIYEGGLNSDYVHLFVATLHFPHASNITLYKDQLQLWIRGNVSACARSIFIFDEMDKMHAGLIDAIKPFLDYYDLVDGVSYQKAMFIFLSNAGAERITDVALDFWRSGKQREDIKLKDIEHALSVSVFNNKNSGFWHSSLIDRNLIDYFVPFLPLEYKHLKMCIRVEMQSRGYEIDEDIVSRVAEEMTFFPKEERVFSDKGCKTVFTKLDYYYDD
NADPH oxidase 2 (Homo sapiens), sequence (P04839 whole entry, looked up): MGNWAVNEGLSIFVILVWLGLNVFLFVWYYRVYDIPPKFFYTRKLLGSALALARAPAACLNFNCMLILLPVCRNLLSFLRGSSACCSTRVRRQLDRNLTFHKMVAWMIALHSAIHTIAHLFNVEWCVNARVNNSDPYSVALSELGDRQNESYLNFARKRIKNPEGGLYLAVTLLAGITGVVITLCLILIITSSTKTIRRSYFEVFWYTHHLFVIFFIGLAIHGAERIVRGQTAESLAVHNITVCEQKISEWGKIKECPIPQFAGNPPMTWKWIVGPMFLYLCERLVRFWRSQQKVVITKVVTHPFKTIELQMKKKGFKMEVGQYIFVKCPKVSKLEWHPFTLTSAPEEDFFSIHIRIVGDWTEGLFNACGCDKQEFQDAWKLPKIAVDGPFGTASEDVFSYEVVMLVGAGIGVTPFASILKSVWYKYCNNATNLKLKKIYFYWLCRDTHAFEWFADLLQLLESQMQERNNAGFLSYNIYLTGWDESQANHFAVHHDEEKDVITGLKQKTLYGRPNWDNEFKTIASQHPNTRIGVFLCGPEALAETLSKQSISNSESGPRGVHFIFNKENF

`CC(C)NC(=O)[C@@H]1c2ccccc2C(=O)N(Cc2cc(F)cc(C(F)(F)F)c2)[C@H]1c1ccc(CO)cc1`: the composite z-score in [1] is -0.0581; in experiment [5], -0.95; in experiment [6], -0.329; in [7], -0.479; in experiment [8], -0.0988; in [9], -0.72. In addition, the composite z-score in experiment [11] is -0.113. The z-score in experiment [2] is 0.142 (inactive); in experiment [3], -0.529 (inactive); in experiment [4] it was -1.08 (inactive); in experiment [10], 1.39 (inactive); in [12], 2.06 (inactive); in [13], 0.391 (inactive). Besides, the z-score in experiment [14] is 1.47 (inactive); in experiment [15], 0.178 (inactive); in experiment [16] it was 0.161; in experiment [17], 0.146 (inactive); in experiment [18], 1.08 (inactive); in experiment [19] it was 0.949. In experiment [20], the z-score was 1.48.
As to `CCN(CC)c1ccc(N2CC=CC34O[C@@H]5C=CCOC(=O)[C@@H]5[C@H]3C(=O)N(C(CO)C(C)C)[C@@H]4C2=O)cc1` (stereo not given in full), the composite z-score was -0.191 in experiment [1]; -0.258 in experiment [5]; -0.391 in [6]; -0.156 in experiment [7]; -0.701 in [8]; 0.0806 in experiment [9]. The compound also yielded a composite z-score in experiment [11] of 0.189. In addition, the z-score in experiment [2] is -0.524 (inactive); in experiment [3], 0.471 (inactive); in experiment [4], 0.6 (inactive); in experiment [10], 1.38 (inactive); in experiment [12], -0.185 (inactive); in [13], -0.262 (inactive). The z-score was 1.21 (inactive) in [14]; 0.135 (inactive) in experiment [15]; -0.369 in experiment [16]; 0.787 (inactive) in experiment [17]; 0.196 (inactive) in experiment [18]; 1.23 in [19]. For the same compound, in experiment [20], the z-score was -0.0755.
For `CCCCC(=C=CC[C@@H](O)c1ccc(OCCO)cc1)C[C@@H](O)c1cc(Cl)cc(Cl)c1O`, the composite z-score in [1] was 0.145; in experiment [5] it was 0.414; in experiment [6] it was 0.0536; in experiment [7], -0.0726; in experiment [8], 1.01; in experiment [9], 0.184. Moreover, the composite z-score in experiment [11] is -0.147. The z-score in experiment [2] was -2.71 (inactive); in experiment [3], 14.3 (active); in experiment [4], -2.04 (inactive); in [10], 1.55 (inactive); in experiment [12] it was 20.3 (active); in [13], 4.24 (inactive). Further, the z-score is 1.41 (inactive) in experiment [14]; 0.159 (inactive) in [15]; 0.903 in experiment [16]; 0.444 (inactive) in [17]; 0.55 (inactive) in [18]; -1.14 in [19]. The z-score in [20] is 2.24.
For `CCN(CC)c1ccc(N2CC=CC34O[C@@H]5C=CCOC(=O)[C@@H]5[C@H]3C(=O)N(C(C)CO)[C@@H]4C2=O)cc1` (stereo not given in full), the composite z-score in experiment [1] is -0.701; in experiment [5], -1.27; in experiment [6] it was -0.123; in experiment [7], -1.08; in [8] it was -0.641; in experiment [9], -0.903. Besides, in experiment [11], the composite z-score amounted to 0.121. Also, the z-score is -0.269 (inactive) in experiment [2]; 0.195 (inactive) in experiment [3]; 0.188 (inactive) in [4]; 1.55 (inactive) in experiment [10]; 0.0295 (inactive) in experiment [12]; 0.447 (inactive) in experiment [13]. Besides, the z-score in experiment [14] is 0.976 (inactive); in experiment [15], 0.255 (inactive); in experiment [16] it was -0.153; in experiment [17] it was 0.126 (inactive); in experiment [18] it was 0.197 (inactive); in [19], 0.871. In addition, in experiment [20], the z-score is 0.271.
